± gives the standard deviation.
System: EfPiwi piRISC loaded with L1MC piRNA (26 nt)
Assay: pre-steady-state target cleavage rate (min^-1); auxiliary factor: 500 nM Ephydatia muelleri Gtsf1; guide: L1MC piRNA 5'p-UAACUAAAUACUAUGCAAGCUGUAGG; MIWI and MILI are mouse PIWI proteins and EfPiwi is from a freshwater sponge; tags in brackets are library labels; higher = faster piRNA-guided slicing of the target
Procedure: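 Cleave-'n-Seq: a library of target RNAs (target site in constant flanks) at […] was incubated with 1 nM active freshwater sponge Ephydatia fluviatilis Piwi piRISC (synthetic 5'-monophosphorylated piRNA guide) with or without 500 nM EmGtsf1 at 33 °C for 1 min to 16 h. Uncleaved targets were sequenced and the pooled three trials fitted to a burst-and-steady-state model to give the pre-steady-state cleavage rate (min^-1). Sequence is the target site only. Fits with R² ≤ 0 are excluded.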

Sequence | pre-steady-state target cleavage rate
UCCUGGUACAGCUUGCAUAGUAUUAUAGUUA | 0.00555 ± 0.0023
UCCUGCUACAGCUUGCAUAGUUUUUUGUUA | 0.00384 ± 0.0021
UCCUCCUACAGCAUGCAUAGUAUUUACUUA | 0.00211 ± 0.0017
UCCUGCUAGAGCUUGCAUAGUAUUUUCAAA | 0.00315 ± 0.0025
UCCUGGAUGUCGAUGCUUAGAAUUUAGUUA | < 0.0001
UCCUGGAACAGCUAGCAUAGUAUUUUGUUA | 0.00465 ± 0.003
UCCUCCUACAGCUUGCAUAGUAUAUUGUUA | 0.00489 ± 0.003
UCCUGGAACAGCUUGCAUACUAUUUAGAUA | 0.00312 ± 0.0022
UCCUGCUACAGCCUGCAUAGUAUUUAGUUA | 0.01 ± 0.0029
UCCUGGAUCAGCUUGCUUAGUAUUUACAAA | 0.00612 ± 0.0047
UCCUGGAUGUCGAAGCAUACUAUUUUGUUA | < 0.0001
UCCUGGAACAGCUUGCAUAGUUUUUAGAUA | 0.00205 ± 0.0016
UCCUGGUACAGCUUGCAUAGUAAUUAGUAA | 0.00568 ± 0.0029
UCCUGGAACAGGUUGCAUAGUAUUUAGAUA | 0.00362 ± 0.0019
UCCUGGAACAGCUUGCAUAGUAUUUAGCUUA | 0.00529 ± 0.0018
UCCUCCUACAGCUUGCAAAGUAUUUACUUA | 0.00282 ± 0.0024
UCCUGCUACAGCUUGCAUAGUAUAAAGUAA | 0.00224 ± 0.0017
UCCUGCUACAGCUUGCAUAGUAUAUAGUUA | 0.00448 ± 0.0019
UCCUGGAUCAGCUUGCAUAGUAAAUAGUUA | 0.00673 ± 0.0027
UCCUGGAUCAGCUUCCAUAGUAUUUAGAAA | 0.00474 ± 0.0027

Sequence | pre-steady-state target cleavage rate
UCCUGGAACUGCUUGCAUAGUAUUUAGUAA | 0.00308 ± 0.0023
UCCUGGAUGAGCUUGCAUAGUAUUUAUUUA | 0.00435 ± 0.0029
UCCUGGAUCAGCUUCCAAAGUAUUUAGUUA | 0.00404 ± 0.0027
UCCUGCUACAGCUUGGAAAGUAUUUAGUUA | 0.0208 ± 0.0042
UCCUCCUAGAGCUUGCAUUGUAUUUAGUUA | 0.018 ± 0.0048
UCCUCCUACAGCUUGCUUAGUAUUUAGUAA | 0.00594 ± 0.0027
UCCUGCUACAGGUUGCAUAGUAUUUAGUAA | 0.00478 ± 0.0019
UCCUCCUUCAGCUUGCAUAGUAUAUAGUUA | 0.0124 ± 0.0058
UCCUGCUACAGCUUGGAUAGUAUUUAGAUA | 0.00339 ± 0.001
UCCUGCUACAGCUUGCAUAGUAUUUACUUA | 0.00356 ± 0.0027
UCCUGGAUGAGCUUGCAUUGUAUUUAGAUA | 0.00248 ± 0.0021
UCCUGGUACAGCUUGCAUAGUAUUUAUUUA | 0.00732 ± 0.0063
UCCUCCUACAGCUUCCAUAGUAUUUAGUUA | 0.0042 ± 0.0019
UCCUGCUACAGCAUGCAUAGUUUUUAGUUA | 0.00363 ± 0.0018
UCCUGGAUCUGGUUGCAUAGUAUUUAGUUA | 0.0604 ± 0.015
UCCUGGUACAGCUUGCUUAGUAUUAAGUUA | 0.00311 ± 0.0027
UCCUGGAUGUGCUUGCAUAGUAAUUAGUUA | 0.00847 ± 0.0037
UCCUGCUACACCUUGCAAAGUAUUUAGUUA | 0.00571 ± 0.0021
UCCUGCUACAGCUUGCAUAGUAUUUAGUCA | 0.00386 ± 0.0017
UCCUGGAUGAGCUUGCAUAGUUUUUAGUUA | 0.00485 ± 0.002
